# According to PubChem BioAssay (NCI):
# Compounds without any hit were thinned out: in the full panel of roughly 79,000, 15% have a hit. Activity calls are given as the source filed them. No stated cut-off is given here; in the data, active means growth inhibition above about 70%; inactive means the rest.
# Test: NCI Yeast Anticancer Drug Screen. Data for the mlh1 rad18 strain (AID 175)
# Settings: S. cerevisiae mlh1 rad18 strain growth inhibition; at 50.0 µM; active compounds read high
# In short: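 Growth inhibition of the yeast strain was measured after compound exposure and expressed relative to vehicle-treated controls. The strain carries defined defects in DNA damage repair.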
row,Structure (SMILES),growth inhibition
1,CCN(CC)C(=N)N,-14.4% (inactive)
2,Cc1ccc(-n2nnc(-c3ccc(Cl)c(Cl)c3)n2)cc1,-31.5% (inactive)
3,CN(C)C(=O)NC(=S)N(C)C,4.95% (inactive)
4,CCOC(=O)C1=CC(C)(C(=O)OCC)Nc2c(nc(N)[nH]c2=O)N1 (stereo not given),-19.9% (inactive)
5,Cc1cc(Br)c(NC(=O)c2csnn2)c(Br)c1,-11.4% (inactive)
6,COc1ccc(COC(=O)Oc2ccc(Cl)cc2)cc1OC,94.8% (active)
7,S=C1Cc2c([nH]c3ccccc23)-c2ccccc2N1,2.45% (inactive)
8,Cc1cc(N(CCC#N)CCC#N)ccc1/C=C/C(=O)Nc1cccc(Cl)c1,7.65% (inactive)
9,O=C(C(=O)N1CCc2ccccc21)c1c[nH]c2ccccc12,12.5% (inactive)
10,Clc1ccc2c(Cl)ncnc2c1I,-4.2% (inactive)
11,C=CCC12CC(C)OC1=Nc1ccccc1NC2=O (stereo not given),-9.8% (inactive)
12,O=C1c2ccccc2C(=O)N1N1C(=O)C2C3CCC(O3)C2C1=O (stereo not given),9.3% (inactive)
13,CCOC(=O)c1cn(C2OC(COC(=O)c3ccccc3)C(OC(=O)c3ccccc3)C2OC(=O)c2ccccc2)c(=O)nc1N (stereo not given),-7.15% (inactive)
14,O=[N+]([O-])c1cc(O)ccc1O,12% (inactive)
15,CC1=CC2N(C=C1)C(c1cccc([N+](=O)[O-])c1)=NON2c1cc(C)ccn1 (stereo not given),23.9% (inactive)
16,Oc1c(Cl)c(Cl)c(O)c2ccccc12,-52.9% (inactive)
17,CCOC(=O)c1c(-c2ccccc2)c(-c2ccccc2)cn1C,24.3% (inactive)
18,C1#CCSCC#CCSC1,24% (inactive)
19,COc1cc(CN2CCN(CCO)CC2)c(O)c(CN2CCN(CCO)CC2)c1,6.9% (inactive)
20,Cc1ccncc1.[O]=[Ge].[O]=[Ge].[O]=[Ge].[O]=[Ge].[O]=[Ge].[O]=[Ge][OH].[O]=[Ge][OH],-30.1% (inactive)

row,Structure (SMILES),growth inhibition
1,N#CCOS(=O)(=O)O,-1% (inactive)
2,CC1=NN(c2cc(S(=O)(=O)O)ccc2Cl)C(=O)C1N=Nc1ccccc1 (stereo not given),-24.8% (inactive)
3,CN1NC(=O)CC1c1ccccc1 (stereo not given),5.45% (inactive)
4,C/C(CCc1cnc2ccccc2c1)=N/NC(N)=O,95.6% (active)
5,N#Cc1ccc(OCCCCCOc2ccc(C#N)cc2I)c(I)c1,-44.1% (inactive)
6,OC1(c2ccccc2)c2ccccc2Oc2cc(Cl)ccc21 (stereo not given),45.8% (inactive)
7,C=CCOC(=O)c1c(Cl)c(Cl)c(Cl)c(Cl)c1C(=O)O,23.9% (inactive)
8,CC1COC(C(=O)O)(c2ccccc2)O1 (stereo not given),6.7% (inactive)
9,CCOC(=O)c1ccc(=O)n2c1[nH]c1ccccc12,-5.45% (inactive)
10,CCO/C=N/c1oc(-c2ccccc2)nc1C#N,1.1% (inactive)
11,CCCCCCCCCCCCn1[nH]c(C)c(C(=S)SCCCCCCCC)c1=O,7.3% (inactive)
12,O=C(Nc1ccc(C(=O)O)cc1)Nc1nccs1,43.7% (inactive)
13,COC(=O)C(C(=O)C(=O)NC1=C(Cl)C(=O)c2ccccc2C1=O)c1csc(-n2nc(-c3ccccc3)cc2-c2ccccc2)n1 (stereo not given),-5.4% (inactive)
14,CCOC(=O)NC(CCl)NC(=O)OCC,-35.5% (inactive)
15,COCn1cnc2c(ccn2C2OC(CO)C(O)C2O)c1=O (stereo not given),4.55% (inactive)
16,CC(C)=CCNc1nc(Cl)nc2nc[nH]c12,-67.7% (inactive)
17,CCCCC(N)=O,4.3% (inactive)
18,O=C1C2C(C(=O)N1c1cccc3ccccc13)C1(Cl)C(Cl)=C(Cl)C2(Cl)C1(Cl)Cl (stereo not given),94.5% (active)
19,COc1ccc(NC(=O)CCC(=O)CC(=O)c2ccc(C)cc2)cc1,36.2% (inactive)
20,Cc1cc(=O)[nH]c(=O)[nH]1,-5.4% (inactive)
